# Data taken from PubChem BioAssay (NCATS).
# Where “and” joins values, the source holds several entries; their conditions need not be identical. Equal entries are not always repeated. A number with no mark means an inactive call. Results filed as inconclusive are left out. Calls of active or inactive are those of the source. Unless noted, calls follow the shape of the dose curve; as a rule, active = well fitted curve in either direction with a large enough effect (not every such curve was filed as active); inconclusive = small, poorly fitted or top-dose-only effect, or another doubt; inactive = flat fitted curve, though single readings scatter.
# What was measured:
# [1] = AP1 Signaling Pathway (AID 357); settings: ME-180 (cervical carcinoma) AP-1-bla reporter, EGF-induced, beta-lactamase ratio, 5 h; series mostly up to 38 µM;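 also: ME-180 reporter cells stimulated with EGF at its EC50 level; % is scaled to controls: 0 for no effect and ±100 for the full control effect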
# Procedure, shortened: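 In this screen, ME-180 cells in Opti-MEM with 0.5% dialyzed FBS received EC50 EGF and compound titrations for 5 h. AP-1 reporter beta-lactamase was detected via CCF4 ratio, giving AC50 for positive and negative modulators.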
# [2] = molecular target: Cytochrome P450 1A2 (Homo sapiens) (UniProt P05177); test: p450-cyp1a2 (AID 410; calls by dose curve; also: potency is read from the fitted curve at half-maximal effect;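 as to activity change, negative = inhibition: -100% = full effect of reference inhibitor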); settings: recombinant CYP1A2, luciferin-ME demethylation, luminescence; series mostly up to 57 µM
# Sequence of Cytochrome P450 1A2 (Homo sapiens) (P05177 whole entry, looked up): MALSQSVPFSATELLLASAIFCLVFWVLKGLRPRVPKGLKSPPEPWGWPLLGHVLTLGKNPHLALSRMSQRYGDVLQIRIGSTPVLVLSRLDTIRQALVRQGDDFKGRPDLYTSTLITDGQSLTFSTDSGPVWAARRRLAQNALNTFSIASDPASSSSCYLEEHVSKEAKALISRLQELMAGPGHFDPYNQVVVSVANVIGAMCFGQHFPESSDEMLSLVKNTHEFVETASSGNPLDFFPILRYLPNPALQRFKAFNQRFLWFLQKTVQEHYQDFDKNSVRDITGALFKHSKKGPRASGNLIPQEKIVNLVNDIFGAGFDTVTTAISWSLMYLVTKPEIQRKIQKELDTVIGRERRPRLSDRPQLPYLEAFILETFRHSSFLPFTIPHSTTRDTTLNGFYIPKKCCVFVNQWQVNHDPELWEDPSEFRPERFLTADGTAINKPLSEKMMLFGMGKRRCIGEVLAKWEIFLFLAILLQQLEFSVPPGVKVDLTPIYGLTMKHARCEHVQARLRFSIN
# Procedure, shortened: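 Luminescent readout of luciferin formed from Luciferin-ME by human CYP1A2; data normalized against complete inhibition by 57 uM furafylline. Enzyme 20nM, substrate 100uM at Km, 100mM KPO4 buffer, 60 min reaction at room temperature.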
# [3] = NFAT Signaling Pathway (AID 444); settings: Jurkat NFAT-bla M1, carbachol, beta-lactamase ratio, 5 h;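 also: carbachol stimulus at about its EC50 of 1 µM final; % is scaled to controls: 0 for no effect and ±100 for the full control effect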
# Procedure, shortened: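 Jurkat cells with NFAT-driven β-lactamase reporter and co-expressed M1 receptor, stimulated with carbachol (final 1 uM, ~EC50), compound titration, 5 h at 37 °C. CCF4 loaded 1 h at RT; 460/530 nm ratio gave %activity and AC50.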
# [4] = molecular target: Lysosomal acid glucosylceramidase (Homo sapiens) (UniProt P04062); test: Glucocerebrosidase-p2 (AID 348; in the data active = potency below about 10 µM; also: potency is read from the fitted curve at half-maximal effect); settings: purified GBA, blue fluorogenic substrate, 40 min
# Sequence of Lysosomal acid glucosylceramidase (Homo sapiens) (P04062 whole entry, looked up): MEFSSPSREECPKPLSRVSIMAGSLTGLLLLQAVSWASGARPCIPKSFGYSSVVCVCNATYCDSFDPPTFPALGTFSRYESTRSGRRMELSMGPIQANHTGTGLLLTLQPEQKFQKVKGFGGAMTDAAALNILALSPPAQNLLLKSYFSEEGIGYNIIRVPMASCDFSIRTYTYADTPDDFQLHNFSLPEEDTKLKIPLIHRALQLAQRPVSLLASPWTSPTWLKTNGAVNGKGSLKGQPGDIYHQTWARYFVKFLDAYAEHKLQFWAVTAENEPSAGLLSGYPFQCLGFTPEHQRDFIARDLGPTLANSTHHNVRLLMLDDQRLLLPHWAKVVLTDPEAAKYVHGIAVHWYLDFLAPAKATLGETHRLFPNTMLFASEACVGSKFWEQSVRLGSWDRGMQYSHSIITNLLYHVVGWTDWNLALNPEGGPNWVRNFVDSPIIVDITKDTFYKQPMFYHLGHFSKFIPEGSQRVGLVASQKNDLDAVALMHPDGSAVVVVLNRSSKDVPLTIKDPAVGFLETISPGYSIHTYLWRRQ
# Source text: Beta-glucocerebrosidase catalyzes the hydrolysis of beta-glucocerebroside to glucose and ceramide. The inherited deficiency of beta-glucocerebrosidase results in Gaucher disease, which is characterized by a wide variety of symptoms including hepatosplenomegaly, anemia, thrombocytopenia, bony lesions and bone marrow infiltration with characteristic storage cells, known as Gaucher cells. There are also forms of the disorder affecting the central nervous system. Patients with the same genotypes can manifest with diverse clinical presentations and it is believed that improper folding and trafficking of beta-glucocerbrosidase may contribute to the phenotypes observed.
# Low molecular weight molecules, acting as chaperones, may potentially restore trafficking of misfolded beta-glucocerebrosidase from the endoplasmic reticulum to the lysosomes, thereby enhancing functional lysosomal beta-glucocerebrosidase activity.
# Using normal beta-glucocerebrosidase, an assay was developed to screen for small molecule inhibitors that could potentially act as molecular chaperones on the mutant forms [developed with NIH investigator Dr. Ellen Sidransky#s laboratory]. Two pro-fluorescent substrates were chosen for two screens against a small molecule library. […]
# Blue fluorescence substrate assay: […]
# Read the plate in Viewlux plate reader (Ex=365(10) and Em=440(10)).
# [5] = Cell Viability - BJ (AID 421; calls by dose curve;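 also: potency is read from the fitted curve at half-maximal effect; cells exposed to compound for 40 hours at 37 °C before readout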); settings: BJ fibroblast viability, qHTS
# Procedure, shortened: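 Normal human BJ foreskin fibroblasts, 1500/well in complete medium, treated 40 hr at 37 °C. Cellular ATP by CellTiter-Glo luminescence; normalized to DMSO and 100 uM tamoxifen, AC50 from Hill fit.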
# [6] = Cell Viability - Hek293 (AID 427;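 active = compounds whose dose-response curve shows a full or clear partial loss of cell viability, called from curve shape rather than a numeric limit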;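 also: potency is read from the fitted curve at half-maximal effect; cells exposed to compound for 40 hours at 37 °C before reading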); settings: qHTS
# Procedure, shortened: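 HEK293 cells in complete medium were exposed to compound for 40 hr at 37 °C, then cellular ATP was read by CellTiter-Glo luminescence. Data were normalized to DMSO (basal) and 100 uM tamoxifen (100% inhibition), and AC50 came from Hill fits.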
# [7] = Cell Viability - HepG2 (AID 433; calls by dose curve;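 also: potency is read from the fitted curve at half-maximal effect; potency for ATP loss meaning cytotoxicity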); settings: qHTS
# Procedure, shortened: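 Cytotoxicity read as ATP loss (CellTiter-Glo luminescence) after 40 hr compound exposure of HepG2, 1500 cells/well, 37 °C. AC50 by Hill equation; 0% set by DMSO, 100% inhibition by 100 uM tamoxifen.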
# [8] = Cell Viability - MRC5 (AID 434; calls by dose curve;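 also: potency is read from the fitted curve at half-maximal effect; potency reflects cytotoxicity seen as loss of intracellular ATP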); settings: MRC5 lung fibroblast viability, qHTS
# Procedure, shortened: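 MRC5 normal human lung fibroblasts, 1500 cells/well, exposed to compound for 40 hr at 37 C. Cellular ATP was read by CellTiter-Glo luminescence; data normalized to DMSO and 100 uM tamoxifen, with AC50 from Hill fits.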
# [9] = Cell Viability - SK-N-SH (AID 435; calls by dose curve; also: potency is read from the fitted curve at half-maximal effect); settings: SK-N-SH neuroblastoma cell viability qHTS
# Procedure, shortened: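 qHTS cytotoxicity: CellTiter-Glo ATP luminescence after 40 h compound exposure of human neuroblastoma SK-N-SH cells at 37 °C. AC50 derived by Hill-equation fitting, with DMSO as basal and 100 uM tamoxifen as full inhibition.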
# [10] = Cell Viability - Jurkat (AID 426;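 active = dose-dependent loss of cell ATP signal giving a full or clear fitted curve, ranked by lower potency value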; also: potency is read from the fitted curve at half-maximal effect); settings: qHTS
# Procedure, shortened: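 qHTS, 1536-well; Jurkat E6-1, 5000 cells/well, complete medium; cpd 40 hr, 37 °C; CellTiter-Glo 20 min RT; luminescence. AC50 by Hill fit.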
# [11] = at 38 µM (top of the series) unless noted
structure (smiles),measurement,setting,value
NCCc1ccc(S(=O)(=O)F)cc1,outcome,[1],inactive
same,Potency,[2],15.8 µM (active)
same,"activity change, negative = inhibition",[3]; [11],2.53%
CCCN1CCc2cc(O)cc3c2[C@H]1Cc1ccc(O)c(O)c1-3,outcome,[1],inactive
same,Potency,[2],12.6 µM (active)
CC(C)(C)c1cc(O)ccc1O,Potency,[4],> 11.4 µM
same,"activity change, negative = inhibition",[1],7.46% [at 7.69 µM]
same,"activity change, negative = inhibition",[2],-8.4% [at 11.4 µM]
same,Potency,[5],> 92 µM
same,Potency,[6],> 92 µM
same,Potency,[7],> 92 µM
same,Potency,[8],> 92 µM
same,Potency,[9],> 92 µM
same,"activity change, negative = inhibition",[3]; [11],-2.58% [at 7.69 µM]
O=[N+]([O-])c1ccc2nc(N3CCNCC3)ccc2c1,outcome,[1],inactive
same,Potency,[2],2 µM (active)
same,"activity change, negative = inhibition",[3]; [11],4.11%
CC(C)(C)c1cc(C=C(C#N)C#N)cc(C(C)(C)C)c1O,outcome,[1],inactive
same,Potency,[2],10 µM (active)
same,"activity change, negative = inhibition",[3]; [11],-108% (active)
C[C@@H]1[C@@H]2Cc3ccc(O)cc3[C@@]1(C)CCN2CC1CC1,outcome,[1],inactive
same,Potency,[2],inactive
CC(C)NP(=O)(NC(C)C)OP(=O)(NC(C)C)NC(C)C,outcome,[1],inactive
same,Potency,[2],inactive
same,"activity change, negative = inhibition",[3]; [11],-0.786%
O=C(O)c1cc[c]([Hg][Cl])cc1,outcome,[1],inactive
same,Potency,[2],3.16 µM (active)
NCCCP(=O)(O)O,outcome,[1],inactive
same,Potency,[2],inactive
same,"activity change, negative = inhibition",[3]; [11],-4.18%
CP(=O)(O)C1=CCNCC1,outcome,[1],inactive
same,Potency,[2],inactive
same,"activity change, negative = inhibition",[3]; [11],-1.42%
C[N+]1(C)[C@@H]2CC[C@H]1CC(OC(=O)c1c[nH]c3ccccc13)C2 (stereo partly specified),outcome,[1],inactive
same,Potency,[2],inactive
C[C@H](N)CN1CCc2ccc(Br)cc21,outcome,[1],inactive
C[N+]1(C)CCN(c2ccccc2)CC1,outcome,[1],inactive
same,Potency,[2],inactive
CCCn1c(C)c(C(=O)c2ccc3ccccc3c2)c2ccccc21,outcome,[1],inactive
same,Potency,[2],6.31 µM (active)
c1ccc2c(N3CCNCC3)cccc2c1,outcome,[1],inactive
same,Potency,[2],10 µM (active)
same,"activity change, negative = inhibition",[3]; [11],-26.6%
OCc1cnc[nH]1,outcome,[1],inactive
same,Potency,[2],inactive
same,"activity change, negative = inhibition",[3]; [11],7.81%
O=c1c2ccccc2[se]n1-c1ccccc1,outcome,[1],inactive
same,Potency,[2],3.98 µM (active) and 794 nM (active)
CN1[C@@H]2CC[C@H]1CC(OC(=O)C1C=Nc3ccccc31)C2 (stereo partly specified),outcome,[1],inactive
c1cc2c(c(NC3=NCCN3)c1)CCCC2,Potency,[4],> 11.4 µM
same,"activity change, negative = inhibition",[1],7.07% [at 7.69 µM]
same,"activity change, negative = inhibition",[2],-17.1% [at 11.4 µM]
same,"activity change, negative = inhibition",[3]; [11],-5.58% [at 7.69 µM]
Cc1c2ccncc2c(C)c2c1[nH]c1ccccc12,outcome,[1],inactive
same,Potency,[2],79.4 nM (active) and 20 nM (active)
CNC(=O)OCC[N+](C)(C)C,outcome,[1],inactive
same,Potency,[2],inactive
same,"activity change, negative = inhibition",[3]; [11],3.8%
CCCN(CCC)[C@H]1CCc2c(F)ccc(O)c2C1,outcome,[1],inactive
same,Potency,[2],12.6 µM (active) and 25.1 µM (active)
C[C@@H](Cc1ccccc1)NCCC(c1ccccc1)c1ccccc1,outcome,[1],inactive
CCCCCCC(C)(C)c1ccc([C@@H]2C[C@H](O)CC[C@H]2CCCO)c(O)c1,outcome,[1],inactive
C[C@@H]1O[C@H](C[N+](C)(C)C)CS1,outcome,[1],inactive
same,Potency,[2],inactive
O=C1C=CC(=O)C=C1,outcome,[1],inactive
same,Potency,[2],inactive
same,Potency,[5],> 92 µM
same,Potency,[10],31.4 µM (active)
same,Potency,[6],> 92 µM
same,Potency,[7],> 92 µM
same,Potency,[8],> 92 µM
same,Potency,[9],> 92 µM
same,"activity change, negative = inhibition",[3]; [11],-3.4%
COc1ccc2[nH]cc(CCN)c2c1,outcome,[1],inactive
same,Potency,[2],1.58 µM (active)
same,"activity change, negative = inhibition",[3]; [11],-0.77%
CN1CCC(c2c[nH]c3ccc(O)cc23)CC1,outcome,[1],inactive
same,Potency,[2],31.6 µM (active)
same,"activity change, negative = inhibition",[3]; [11],-5.82%
Cc1sc2ccccc2c1CC1=NCCN1,outcome,[1],inactive
same,Potency,[2],2.51 µM (active)
same,"activity change, negative = inhibition",[3]; [11],-16.3%
CCCN(CCC)C1Cc2cc(OC)c(OC)cc2C1,outcome,[1],inactive
same,Potency,[2],inactive
COc1ccc(OC)c(C(O)C(C)N)c1 (stereo unspecified),outcome,[1],inactive
Nc1ccc(CCN2CCN(c3cccc(C(F)(F)F)c3)CC2)cc1,outcome,[1],inactive
same,Potency,[2],10 µM (active)
C[N+](C)(C)CC#CCN1CCCC1=O,outcome,[1],inactive
same,Potency,[2],inactive
NNC(N)=O,Potency,[5],> 92 µM
same,Potency,[10],> 92 µM
same,Potency,[6],> 92 µM
same,Potency,[7],> 92 µM
same,Potency,[8],> 92 µM
same,Potency,[9],> 92 µM
NC(N)=NOCC[C@H](N)C(=O)O,"activity change, negative = inhibition",[3]; at 17.2 µM (top of the series),-0.483%
same,"activity change, negative = inhibition",[3]; at 38 µM (top of the series),17%
Oc1cc(Cl)c(Cl)cc1Cl,Potency,[5],> 92 µM
same,Potency,[6],> 92 µM
same,Potency,[7],> 92 µM
same,Potency,[8],> 92 µM
